# Where “and” joins values, the source holds several entries; their conditions need not be identical. Equal values may be shown once. Results filed as inconclusive are left out. Calls of active or inactive are those of the source. Calls follow the shape of the dose curve; as a rule, active = well fitted inhibition curve with a large enough effect in the repeat runs; inconclusive = weak or mixed curves; inactive = no such curve, though single readings can be large or run the other way.
# Test: qHTS assay to identify small molecule antagonists of the estrogen related receptor (ERR) signaling pathway from Tox21 library (AID 1224848); also: nearly all actives have a fitted effect of over 50% in size
# Details: ERR reporter cell line, luciferase antagonist mode, 18 h; series mostly up to 92.4 µM; activity, negative = inhibition: at the top concentration
# Description: U.S. Tox21 Program National Center for Advancing Translational Sciences [NCATS] NIH Chemical Genomics Center [NCGC] U.S. Environmental Protection Agency [EPA] National Institutes of Environmental Health Sciences [NIEHS] National Toxicology Program [NTP] U.S. Food and Drug Administration [FDA] Tox21 Assay Overview: Estrogen related receptors (ERRs), the first orphan nuclear receptors discovered, play an important role in the control of cellular energy metabolism. ERRs are required for high-energy production in response to the environmental challenges. ERR-alpha was also identified as an adverse marker for breast cancer progression; ERR-alpha-positive tumors have a poor prognosis. To screen and to identify environmental compounds that perturb the ERR signaling pathways could provide valuable information for potential therapeutic or preventive measures in the treatment of metabolic disease. For identifying ERR antagonists, ERR cell line (provided by NTP) has been used to screen Tox21 10K library.
# Tox21 Assay Protocol Summary: The ERR cells were dispensed at 2,000 cells/5 ul/well in 1536-well white plates using a Multidrop dispenser. After the assay plates were incubated at a 37 C/5% CO2 incubator for 6 hours, 23 nL of compounds dissolved in DMSO, positive and negative controls or DMSO only was transferred to the assay plate by a pin tool. The plates were incubated at 37 C for 18 hours. 4 ul/well of One-Glo reagent was added into the assay plates using a Flying Reagent Dispenser. After 30-minute incubation at room temperature, the luminescence intensity in the plates was measured using a ViewLux plate reader.
# % is scaled to controls: 0 for no effect and ±100 for the full control effect; potency is read from the fitted curve at half-maximal effect.
SMILES,"activity, negative = inhibition",Potency
Cc1ccccc1OP(=O)(Oc1ccccc1C)Oc1ccccc1C,-8.73% (inactive),
CNC(=O)/C=C(\C)OP(=O)(OC)OC,2.21% (inactive),
Oc1ccc(Cl)c(Cl)c1,-15.9% (inactive),
CC(=O)[O][Sn]([c]1ccccc1)([c]1ccccc1)[c]1ccccc1,,0.077 µM (active)
CCCCCCCCCCCCCCn1cc[n+](C)c1,,1.73 µM (active) and 1.35 µM (active)
O=C(Nc1ccc(F)cc1F)c1cccnc1Oc1cccc(C(F)(F)F)c1,8.71% (inactive),
Cc1cnc2c(C(=O)O)c(Cl)ccc2c1,-1.39% (inactive),
CNC(=O)O/N=C(\C)C(C)S(C)(=O)=O (stereo not given),11.5% [at 872 µM] (inactive),
BrCC(Br)(Br)Br,24% (inactive),
CCCCN(CCCC)C(=S)S,-9.98% (inactive),
CCC[CH2][Sn]([CH2]CCC)([CH2]CCC)[CH2]CCC,,13.7 µM (active)
Cc1c([N+](=O)[O-])c(C)c([N+](=O)[O-])c(C(C)(C)C)c1[N+](=O)[O-],-6.16% (inactive),
CC(C)=CC1C(C(=O)OC(C#N)c2cccc(Oc3ccccc3)c2)C1(C)C (stereo not given),-10.2% (inactive),
O=C1C2(Cl)C3(Cl)C4(Cl)C(Cl)(Cl)C5(Cl)C3(Cl)C1(Cl)C5(Cl)C24Cl (stereo not given),,26.9 µM (active) and 58.5 µM (active)
CN1CCc2cc3c(cc2C1O)OCO3 (stereo not given),1.09% (inactive),
CCC(OC(C)=O)C(CC(C)NC)(c1ccccc1)c1ccccc1 (stereo not given),,69.2 µM (active)
N#CC(C#N)=NNc1cccc(Cl)c1,,0.77 µM (active)
CCNS(=O)(=O)C(F)(F)C(F)(F)C(F)(F)C(F)(F)C(F)(F)C(F)(F)C(F)(F)C(F)(F)F,-15.4% (inactive),
Nc1ccc(N=Nc2ccccc2)cc1,102% (inactive),
COP(=O)(OC)O/C(=C\Cl)c1cc(Cl)c(Cl)cc1Cl,,21.7 µM (active)

SMILES,"activity, negative = inhibition",Potency
C#CCC1=C(C)C(OC(=O)C2C(C=C(C)C)C2(C)C)CC1=O (stereo not given),,48.2 µM (active)
O=[N+]([O-])c1ccc(CCl)cc1,5.48% (inactive),
O=c1c2ccccc2c(=O)c2c1cc(Cl)c1[nH]c3c([nH]c12)c(Cl)cc1c(=O)c2ccccc2c(=O)c13,-25.6% (inactive),
COc1cnc(OC)n2nc(NS(=O)(=O)c3c(OCC(F)F)cccc3C(F)(F)F)nc12,0.21% (inactive),
O=C1C[C@@H]2OCC=C3CN4CC[C@]56c7ccccc7N1[C@H]5[C@H]2[C@H]3C[C@H]46,-2.8% [at 42.5 µM] (inactive),
Nc1ccccc1-c1ccccc1,,27.1 µM (active)
C[C@]12Cc3cn[nH]c3C[C@@H]1CC[C@@H]1[C@@H]2CC[C@@]2(C)[C@H]1CC[C@]2(C)O,,26.6 µM (active)
ClC1(Cl)C2(Cl)C3(Cl)C4(Cl)C(Cl)(Cl)C5(Cl)C3(Cl)C1(Cl)C5(Cl)C24Cl (stereo not given),3.21% (inactive),
CCN1CCC2(CC1)COc1cc3c(cc12)N(C(=O)c1ccc(-c2ccc(-c4nnc(C)o4)cc2C)cc1)CC3,,10 µM (active)
O=[N+]([O-])c1ccccc1-c1ccccc1,-2.11% (inactive),
Brc1cccc(-c2ccccc2)c1,-1.41% (inactive),
ClCBr,8.13% (inactive),
CC(C)(C)c1ccc(OP(=O)(Oc2ccccc2)Oc2ccccc2)cc1,,61.5 µM (active)
Oc1ccc([C@H]2CNCc3c2ccc(O)c3O)cc1O,-9.31% [at 42.5 µM] (inactive),
CCCCCCC[CH2][Sn]([Cl])([Cl])[CH2]CCCCCCC,,61.1 µM (active)
CNC(=O)Oc1cc(C)cc(C(C)C)c1,13.7% (inactive),
c1ccc(N=NNc2ccccc2)cc1,,inactive
CCN(CC)CCN1C(=O)CN=C(c2ccccc2F)c2cc(Cl)ccc21,-16.3% [at 42.5 µM] (inactive),
CC(C)N(C(=O)CCl)c1ccccc1,,15.4 µM (active) and 13.7 µM (active)
Oc1cc(Cl)c(Cl)c(Cl)c1Cl,,26.7 µM (active)

# Reference: PubChem BioAssay (Tox21)
